SARS PLP yeast – inhibitors of SARS-CoV papain-like protease in yeast; 330,000 tested, 0.19% active; S. cerevisiae expressing SARS-CoV PLpro, growth rescue; Potency, µM (doses to about 32.9 µM), inactives show at the highest dose activity, positive = growth rescue, hits mostly activators; calls by dose curve; note: potency is the fitted concentration of half-maximal effect; 0% is about no effect; nearly all actives have a fitted effect of over 55% in size
AmpC detergent – blocks E. coli AmpC beta-lactamase in detergent assay | AmpC hydrolysis of nitrocefin, absorbance 480 nm, 0.01% Triton | 370,000 tested, 0.041% active | P00811 | Potency, µM (top dose mostly 114 µM), for the others: at the highest dose activity change, negative = inhibition, most hits filed as inhibitors | AID 485294;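 note: potency is the fitted concentration of half-maximal effect; 0% = no-compound wells and -100% = no-enzyme wells; nearly all actives have a fitted effect of over 25% in size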
Target sequence (P00811 whole entry, looked up): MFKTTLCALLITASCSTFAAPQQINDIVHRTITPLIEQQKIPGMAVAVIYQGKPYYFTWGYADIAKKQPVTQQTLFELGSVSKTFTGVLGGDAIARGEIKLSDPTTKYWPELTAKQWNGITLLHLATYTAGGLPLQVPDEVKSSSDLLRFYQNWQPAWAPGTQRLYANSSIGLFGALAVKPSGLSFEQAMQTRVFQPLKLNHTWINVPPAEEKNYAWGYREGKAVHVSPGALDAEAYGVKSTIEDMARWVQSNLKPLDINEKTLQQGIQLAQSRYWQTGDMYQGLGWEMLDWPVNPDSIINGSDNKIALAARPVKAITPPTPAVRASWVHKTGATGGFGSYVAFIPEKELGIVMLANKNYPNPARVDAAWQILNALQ
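AmpC (5.3 nM in the dispensed reagent) in 20 mM phosphate pH 7.0 with 0.01% (detergent screen) or 0.0001% Triton X-100 was preincubated with compounds for 15 min at room temperature. Nitrocefin was then added from an 800 uM solution, and hydrolysis was followed at 480 nm.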
AmpC no deterg – inhibitors of E. coli AmpC beta-lactamase without detergent. 330,000 tested, 0.52% active. Potency, µM (doses to about 57.1 µM), without a hit: top-dose activity change, negative = inhibition, usual class: inhibitors. P00811. AmpC nitrocefin hydrolysis, absorbance 480 nm, 0.0001% Triton. AID 485341;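 note: potency is the fitted concentration of half-maximal effect; plate controls were no compound for no effect and no enzyme for full effect; nearly all actives have a fitted effect of over 20% in size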
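AmpC (5.3 nM in the dispensed reagent) in 20 mM phosphate pH 7.0 with 0.01% (detergent screen) or 0.0001% Triton X-100 was preincubated with compounds for 15 min at room temperature. Nitrocefin was then added from an 800 uM solution, and hydrolysis was followed at 480 nm.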
CHX counter – affects cycloheximide protein synthesis inhibition readout, counter-screen. max response, %. cell reporter, cycloheximide protein synthesis inhibition counterscreen. 300,000 tested, 12% active; in the data active = max response mostly above about 13%, no sharp cut-off; inactive = mostly below about 14%; note: read at 38.3 µM for the half of the compounds with a filed dose; 0% is about no effect
Shiga toxin inh – inhibitors of Shiga toxin in Vero cells; inhibition, % at 38.7 µM; Vero cells, Shiga toxin protein synthesis inhibition reporter; AID 2315; 290,000 tested, 9.2% active; in the data active = inhibition mostly above about 28%, no sharp cut-off; inactive = mostly below about 43%; note: 0% is about no effect
AMA1-RON2 inh – inhibitors of Plasmodium falciparum AMA1-RON2 interaction; AlphaScreen AMA1-biotinylated RON2 peptide binding; Potency, µM (highest dose often 58.2 µM), without a hit: at the highest dose activity change, negative = inhibition, usual class: inhibitors; 360,000 tested, 0.2% active; AID 720542;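 note: potency is the fitted concentration of half-maximal effect; 0% = vehicle wells and -100% = peptide control; nearly all actives have a fitted effect of over 45% in size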
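AMA1 (3D7) with his tag at 25 nM final met compounds first, then biotinylated RON2 peptide at 25 nM; detection used donor plus acceptor beads, 10 µg/mL apiece, read by AlphaScreen after 30 min at room temperature.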
Numbers without * were called inactive; [ ] = another dose, or the depositor's remark. This excerpt belongs to a sample that is enriched for hits. Unless noted, calls come from the whole dose curve; as a rule, active = well fitted curve in the direction sought with a large enough effect; inconclusive = small, poorly fitted or top-dose-only effect, or another doubt; inactive = no such curve, though single readings can be large; an effect the other way counts as inactive or inconclusive.

`Cc1nc(Cl)sc1C(=O)Nc1cccc(C(F)(F)F)c1` gave AMA1-RON2 inh -1%.
Cc1ccc(S(=O)(=O)NCCC(=O)NCCc2ccc(S(N)(=O)=O)cc2)cc1C was read as SARS PLP yeast -5%, AmpC no deterg -24% and AMA1-RON2 inh 6%.
For Cc1onc(-c2ccccc2)c1C(=O)NNC(=O)c1ccccc1Br the results were SARS PLP yeast 2%, AmpC detergent -6%, AmpC no deterg -49% and AMA1-RON2 inh 49%.
`COc1ccccc1C1=NNC(=NCc2ccccc2)SC1` gave SARS PLP yeast -6%, AmpC detergent 8%, AmpC no deterg -49%, CHX counter 31*, Shiga toxin inh 33* and AMA1-RON2 inh 77%.
Screening CCCCCC1(C)NC(=S)N(c2ccccc2)N1 (centres undefined) returned SARS PLP yeast -2%, AmpC detergent -6%, AmpC no deterg -24%, CHX counter 20*, Shiga toxin inh 39 and AMA1-RON2 inh 69%.
Screening COc1cnc(-c2ccccn2)nc1Oc1ccc(F)cc1F returned SARS PLP yeast 11%, AmpC detergent -17%, AmpC no deterg 2%, CHX counter 33*, Shiga toxin inh 40 and AMA1-RON2 inh 11%.
For CC(C)(C)CN1C(N)=NC[C@@H]1c1ccccc1 the results were AMA1-RON2 inh 2%.
Oc1ccccc1C1SC(c2ccccc2O)SC(c2ccccc2O)S1 (centres undefined) was read as AMA1-RON2 inh -14%.
Screening Cc1cccc(Nc2nc3ccccc3n3nnnc23)c1 returned SARS PLP yeast 0%, AmpC detergent -3%, AmpC no deterg -27%, CHX counter 8, Shiga toxin inh 13 and AMA1-RON2 inh 3%.
For Cc1ccc(Cn2c(C(=O)O)c(CNC3CCCCC3)c3ccc(C)cc32)cc1 the results were AmpC detergent -5%.
`Cc1ccccc1C1=NC(C(F)(F)F)(C(F)(F)F)c2c(n(C)c(=O)n(C)c2=O)N1` gave SARS PLP yeast -4%, AmpC detergent -11%, AmpC no deterg -17%, CHX counter 61*, Shiga toxin inh 109* and AMA1-RON2 inh 11%.
CNC(=O)c1ccc(NC(=O)Nc2ccccc2)cc1 was read as SARS PLP yeast 2%, AmpC detergent -13%, AmpC no deterg -22%, CHX counter 30*, Shiga toxin inh 50* and AMA1-RON2 inh -1%.
Screening Cc1ccnc(NC2CCCCC2)c1 returned SARS PLP yeast 2%, AmpC detergent 14%, AmpC no deterg -22%, CHX counter 31*, Shiga toxin inh 109* and AMA1-RON2 inh 2%.
O=C(CSc1ncccc1-c1nc2ccccc2[nH]1)N1CCN(c2ccccc2F)CC1 was read as SARS PLP yeast -4%, AmpC detergent 1%, AmpC no deterg -4%, CHX counter 56*, Shiga toxin inh 54 and AMA1-RON2 inh -2%.
COCCNC(=O)COc1ccc(Br)cc1Cl was read as SARS PLP yeast 12%[6.58 µM], AmpC detergent -4%, AmpC no deterg -1%, CHX counter 33*, Shiga toxin inh 42 and AMA1-RON2 inh 9%.
Screening CC(C)(C)c1ccc(C(=O)NCC(=O)N2CCCC2)cc1 returned SARS PLP yeast 3%, AmpC detergent -10%, AmpC no deterg 1%, CHX counter 26*, Shiga toxin inh 37 and AMA1-RON2 inh -2%.
`CCc1cc2c(SCC(=O)N3CCN(C(=O)c4cccs4)CC3)ncnc2s1` gave AMA1-RON2 inh -6%.
Nc1nnc(SCC(=O)c2cccc([N+](=O)[O-])c2)s1 was read as SARS PLP yeast 2%, AmpC detergent -13%, AmpC no deterg -39%, CHX counter -2, Shiga toxin inh 3 and AMA1-RON2 inh -3%.

Bioassay records deposited in PubChem BioAssay by National Center for Advancing Translational Sciences (NCATS).
